# Test results: PubChem BioAssay (NCI)
# This is part of a sample that, as a whole, favours compounds with a hit. Of some 79,000 tested, about 15% had one in any assay. Values without a mark were called inactive. Activity calls are given as the source filed them. No stated cut-off is given here; in the data, active means growth inhibition above about 70%; inactive means the rest. Where a SMILES comes first, the peptide text is derived from it. The star is where a group is joined. Cbz = O=C(OCc1ccccc1)*
# Assay: NCI Yeast Anticancer Drug Screen. Data for the sgs1 mgt1 strain (AID 161);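 further: 0% = growth of cultures given vehicle only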
# Settings: S. cerevisiae sgs1 mgt1 strain, at 50.0 µM, hits give high values
# How it was run: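 Compounds are added to genetically altered yeast, and growth is compared with cultures given vehicle alone to give percent inhibition.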
row,Compound,growth inhibition
1,CCc1ccc(NC(=S)NC(=O)C(C)Oc2ccccc2)cc1 (stereo not given),54.7%
2,COc1ccc(NC(=O)CCC2=CC(=O)CC(c3ccccc3)O2)cc1 (stereo not given),2.35%
3,CCOc1c(N=Nc2ccccc2C)c(C)nn1C(N)=S,18.3%
4,Cc1c([N+](=O)[O-])cc(C(C)(C)C)c(OC(=O)Nc2cccc(Cl)c2)c1[N+](=O)[O-],79.7% (active)
5,CCOC(=O)c1cnc(=S)[nH]c1N,-19.2%
6,COc1ccc(CC(N)C(=O)OCCCl)cc1 (stereo not given),13.8%
7,C=C(C)c1ccccc1S(=O)(=O)c1ccccc1C(C)(C)O,6.25%
8,Cc1ccc(-n2cc(-c3ccc(Cl)cc3)c3c2N=CN2NC(c4cccs4)=NC32)cc1 (stereo not given),-18.9%
9,O=C(/C=C(\C(=O)c1ccccc1)c1ccccc1)c1ccc(Cl)cc1,-4.45%
10,O=c1cc(NCc2c(Cl)cccc2[N+](=O)[O-])[nH]c(=O)[nH]1,14.7%
11,CN(C)CCN(C)CC(C)(C)C(=O)/C=C/c1ccccc1,-21.6%
12,c1nnc2c3c4c(sc3ncn12)CCCC4,2.4%
13,CCC(O)C(=O)O (stereo not given),-20.9%
14,COc1cc(/C=N/NC(=O)Cc2cccc3ccccc23)ccc1O,3.05%
15,Cc1cc2c(cc1C)NC(=O)C(NC(=O)c1ccc(Cl)cc1)C=N2 (stereo not given),15.1%
16,CCOC(=O)c1[nH]c(Cc2[nH]c(C(=O)OCC)c(CC)c2C)c(C)c1CC,-4.75%
17,O=C(NC(=O)c1c(F)cccc1F)Nc1cccc(C(F)(F)F)c1,3.9%
18,COc1ccc(C2CC(c3cc(C)ccc3O)=NC(N)=N2)cc1 (stereo not given),15.8%
19,CC(=O)Nc1cccc(/C=C/c2ccc([N+](=O)[O-])cc2)c1,53%
20,O=C1OCCC1=P(c1ccccc1)(c1ccccc1)c1ccccc1,6.9%

row,Compound,growth inhibition
1,O/N=C/c1nc2ccccc2s1,-3.65%
2,Cc1ccc(S(=O)(=O)Nc2ccccc2-c2nc3c(Cl)ccc(Cl)c3c(=O)o2)cc1,41.5%
3,Cc1cccc(NC(=O)O/N=C(\Cl)C(C)C)c1,70%
4,CC(C)(C)C(=O)/C=C/c1ccc(Oc2ccccc2)cc1,4.05%
5,C=Cc1ccc(C)[n+](C[Si](C)(C)O[Si](C)(C)C)c1,-8.95%
6,CCOC(=O)CCC(NC(=O)C(CCC(=O)O)NC(=O)OCc1ccccc1)C(=O)OCC (stereo not drawn) (Cbz-Glu-Glu(OEt)-OEt; configuration not given here),-1.85%
7,COC(=O)C(=O)C1CCc2c(ccc3c2CCCC3)C1 (stereo not given),22.9%
8,CC(=O)OCCOCNC(=S)N/N=C/c1ccc([N+](=O)[O-])s1,23.9%
9,Nc1cccc2ncccc12,-13.5%
10,COC(=O)C(C)NC(=O)C(C)NC(=O)c1cc(OC)c(OC)c(OC)c1 (stereo not given),17.4%
11,Clc1ccc(C2ON=C(c3ccccc3)N2C23CC4CC(CC(C4)C2)C3)cc1 (stereo not given),-24.1%
12,O=C(CCc1n[nH]c(=S)o1)Nc1ccccc1,30.4%
13,CC(=O)c1cc(C(C)=O)c(CC(=O)C(=O)Nc2cccc(C)c2C)nc1CC(=O)C(=O)Nc1cccc(C)c1C,16.5%
14,CCCCC(CC)C1OCCS1 (stereo not given),-4.3%
15,CN1CCN(c2nc3c(c(=O)n(C)c(=O)n3C)n2C)CC1,-18.8%
16,O=C1C(=O)N(c2cc(Cl)ccc2Cl)C(=O)C(=O)C1c1nc2ccccc2s1,0.3%
17,O=C1NC(c2ccccc2Cl)Nc2ccccc21 (stereo not given),5.65%
18,Nc1nc2c(c(=O)[nH]1)CN(CCCN1CCOCC1)CN2,-19.1%
19,CCCCCCCCCCCCCCCCC(NC(C)=O)(C(=O)OCC)C(=O)OCC,20.9%
20,Nc1ccc2c(c1)NCC2,-17.1%
